# PNC assembly inh: High Content Assay for Compounds that inhibit the Assembly of the Perinucleolar Compartment | hit rate 3.1% among 140,000 | PC3M PTB-GFP, PNC prevalence imaging, 16 h; active compounds read low | activity change (PNC), negative = inhibition, % at 10 µM;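 active means readout at or below -70, meaning at least 70% loss of cells showing the perinucleolar compartment, a nuclear body marking cancer cells; inconclusive means readout between -30 and a set limit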;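 further: plate controls were DMSO wells for no effect and camptothecin positive control wells for full effect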
#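 PC3M cells stably expressing PTB-GFP, 750–1000 cells/well, treated 16 h at 37 °C with compound (23 nl of library stock), in duplicate. After paraformaldehyde fixation and Hoechst stain, imaged at 20x; PNC prevalence scored by image analysis.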
# ALOX12 inhib: qHTS Assay for Inhibitors of 12-hLO (12-human lipoxygenase); hit rate 0.12% among 150,000; Potency, µM (top dose mostly 57.1 µM), for inactives: at the highest dose activity change, negative = inhibition, hits mostly inhibitors; purified 12-hLO, xylenol orange hydroperoxide absorbance; Polyunsaturated fatty acid lipoxygenase ALOX12 (Homo sapiens), P18054; AID 1452, 2008; further: potency means the concentration at half of the fitted maximal effect; nearly all actives have a fitted effect of over 55% in size
# Target sequence (P18054 whole entry, looked up): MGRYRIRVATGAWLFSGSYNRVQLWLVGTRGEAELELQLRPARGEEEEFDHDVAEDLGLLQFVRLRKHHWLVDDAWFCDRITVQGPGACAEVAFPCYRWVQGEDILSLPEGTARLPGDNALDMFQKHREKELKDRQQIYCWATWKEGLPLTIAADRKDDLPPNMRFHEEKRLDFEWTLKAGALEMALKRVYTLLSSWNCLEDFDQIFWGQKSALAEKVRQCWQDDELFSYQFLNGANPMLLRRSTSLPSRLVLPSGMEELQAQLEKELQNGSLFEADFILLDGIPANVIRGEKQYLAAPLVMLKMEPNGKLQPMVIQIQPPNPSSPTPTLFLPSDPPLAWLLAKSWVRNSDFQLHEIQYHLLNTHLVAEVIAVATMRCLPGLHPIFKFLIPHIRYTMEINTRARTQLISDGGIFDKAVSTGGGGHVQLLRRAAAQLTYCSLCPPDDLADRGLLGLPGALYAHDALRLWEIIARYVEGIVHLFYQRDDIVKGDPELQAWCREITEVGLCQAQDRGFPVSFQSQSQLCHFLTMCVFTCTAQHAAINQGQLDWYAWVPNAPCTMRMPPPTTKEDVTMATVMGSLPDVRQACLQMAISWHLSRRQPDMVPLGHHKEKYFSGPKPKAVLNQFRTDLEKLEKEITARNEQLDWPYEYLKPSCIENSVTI
#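 Xylenol orange chromogenic assay: hydroperoxide from 12hLO oxidises Fe(II), giving red-shifted Fe(III)-XO absorbance. Conditions: 150 nM enzyme, 40 uM arachidonic acid, 25 mM Hepes pH 7.0, 0.01% Triton X-100, 30 min, room temperature.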
# ALOX15B inhib: qHTS Assay for Inhibitors of 15-hLO-2 (15-human lipoxygenase 2); purified 15hLO-2, xylenol orange hydroperoxide absorbance; hit rate 0.56% among 110,000; Polyunsaturated fatty acid lipoxygenase ALOX15B (Homo sapiens), O15296; Potency, µM (highest dose often 57.1 µM), without a hit: top-dose activity change, negative = inhibition, hits mostly inhibitors; further: potency means the concentration at half of the fitted maximal effect; nearly all actives have a fitted effect of over 60% in size
#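 Enzyme 50 nM, AA 45 uM, 25 mM Hepes pH 7.5 + 0.01% Triton X-100; cpd preinc 15 min RT, rxn 90 min RT; stop/detect with 200 uM XO + 300 uM Fe(II) in 50 mM H2SO4, 30 min; A573/A405.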
# IMPase Li cell: qHTS Assay for Identifying the Cell-Membrane Permeable IMPase Inhibitors: Potentiation with Lithium; CHO-M1 cells, IP1 TR-FRET (IP-One), carbachol + lithium; Potency, µM (highest dose often 59.4 µM), for inactives: at the top dose activity, negative = IMPase inhibition, hits mostly inhibitors; hit rate 0.35% among 210,000; AID 1457, 2008;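 further: IP1 builds up when IMPase is blocked and the TR-FRET signal falls; potency means the concentration at half of the fitted maximal effect; plate controls were basal vehicle for no effect and high inhibitor control for full effect; nearly all actives have a fitted effect of over 50% in size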
#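 IP1 accumulation measured by competitive TR-FRET in lysed CHO-M1 cells after 30 min compound exposure at 37C, with a small lithium addition to potentiate weak responses. Hill-equation AC50 from ratio and donor-channel data.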
# HPGD inh: qHTS Assay for Inhibitors of HPGD (15-Hydroxyprostaglandin Dehydrogenase) | Potency, µM, for the others: top-dose activity change, negative = inhibition, hits mostly inhibitors | purified HPGD, NADH fluorescence kinetic, PGE2 substrate | hit rate 4.3% among 150,000 | AID 894, 2007 | 15-hydroxyprostaglandin dehydrogenase [NAD(+)] (Homo sapiens), P15428; active means well fitted inhibition curve with a large enough effect, not every such curve was filed as active; inconclusive means small, poorly fitted or top-dose-only effect, or another doubt; inactive means no such curve, though single readings can be large or run the other way; further: potency means the concentration at half of the fitted maximal effect
#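 20 nM HPGD preincubated 15 min at room temperature with compound in 50 mM Tris-HCl pH 8, 0.01% Tween 20. Started with 1 mM NAD+ and 30 uM prostaglandin E2; NADH fluorescence (360/450 nm) read 5 times over 30-s intervals, last minus first.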
# IMPase cell inh: qHTS Assay for Identifying the Cell-Membrane Permeable IMPase Inhibitors. CHO-M1 cells, IP1 accumulation, HTRF TR-FRET ratio. inhibition (IP1 accumulation), % at 46.1 µM. 120,000 tested, under 10 active; active means well fitted curve in the direction sought with a large enough effect in the signal ratio, not every such curve was filed as active; inconclusive means small, poorly fitted or top-dose-only effect, or a change in a side signal; inactive means no such curve, though single readings can be large or run the other way; the % refers to the signal ratio;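 further: cells stimulated with carbachol in lithium chloride buffer; plate controls were DMSO basal wells for no effect and reference inhibitor wells for full effect; higher means more IMPase inhibition seen as more IP1 and lower FRET ratio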
#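 The IP-One HTRF competitive assay in carbachol-stimulated CHO-M1 cells quantifies cellular IP1. Compounds spanned up to 46 uM final, and activity is expressed as AC50 from concentration-response fits of the ratio and donor data.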
# Starred values were filed as active, the others as inactive; ? = inconclusive; · = no result given; ! = not active in a repeat; [ ] = remark or other dose. A selection: hits, their analogues and other compounds. The true share with any hit is near 5.4%. Unless noted, the call rests on the fitted dose curve; in most records, active means well fitted curve in the direction sought with a large enough effect; inconclusive means small, poorly fitted or top-dose-only effect, or another doubt; inactive means no such curve, though single readings can be large; an effect the other way counts as inactive or inconclusive. Unless noted, on the % scale 0 is the no-effect control and ±100 the full control effect.
SMILES,PNC assembly inh,ALOX12 inhib,ALOX15B inhib,IMPase Li cell,HPGD inh,IMPase cell inh
O=C(c1ccc(CN2CCc3ccccc3C2)cc1)N1CCN(c2ccccc2)CC1,-3.2,2.4%,·,10.8%,-14.4%,·
CC(C)CN(C(=O)CN1CCN(c2ccc(F)cc2)CC1)c1c(N)n(CC(C)C)c(=O)[nH]c1=O,?,-0.5%,·,-1.1%,-8.0%,1.4
COC(=O)c1cc(C)sc1NC(=O)C1C2C=CC(CC2)C1C(=O)O (centres undefined),?,-0.6%,·,10µM*,-8.5%,·
Cc1cccc(NC(=S)NNC(=O)COc2ccc(Cl)cc2Cl)c1,65.2,?,·,6.1%,?,-0.9
CCn1cc(C(=O)NCc2ccccc2Cl)cn1,?,3.1%,·,-6.3%,31.6µM*,·
O=S(=O)(CCc1ccccc1)/N=C/c1cccs1,-103.0*,-0.2%,-5.0%,-11.4%[38.3 µM],-17.3%,-10.9
CCn1ncc(/C=C2/SC(=S)NC2=O)c1C,29.5,-6.1%,·,3.9%,15.8µM*,·
COc1cc(Sc2ccc(C)cc2)c(OC)cc1N,-22.1,-13.2%,10µM*,30.9%[38.3 µM],28.2µM*,-5.4
C=CCOC(=O)NC(c1ccc(F)c(F)c1)C(C(=O)CCl)C(=O)OC (centres undefined),·,·,·,17.8%,-22.2%,·
O=c1c(-c2cc(F)cc(F)c2)nc2cnc(N3CCNCC3)nc2n1-c1ccccc1,·,·,32.5%,4.0%,·,·
Cc1ccc(C)c(C(=O)CSc2n[nH]c(C(C)C)n2)c1,-7.5,-2.4%,5.4%,-4.8%[38.3 µM],15.8µM*,-7.5
COc1c(O)cc2oc3cc(O)c(CC=C(C)C)c(O)c3c(=O)c2c1CC=C(C)C,·,?,-20.2%,9.4%,28.2µM*!,1.3
COc1cccc(Cn2c(=O)cnc3cnc(Oc4ccccc4)nc32)c1,·,·,-3.0%,8.1%,·,·
O=C(CCSc1ccc(Cl)cc1)N1CCCCCC1,-24.7,-10.1%,-1.7%,4.8%[38.3 µM],10µM*,5.3
CCOc1ccc(NC(=O)c2c(NC(=O)c3ccccc3Br)sc3c2CCC(C)C3)cc1 (centres undefined),·,·,·,·,·,-1.5
C#C[C@]1(OC(C)=O)CCC2C3CCC4=CC(=O)CCC4C3CC[C@]21C (some centres undefined),·,-1.5%,-21.2%,16.5%,-3.1%,·
Cc1ccc(OCCCC(=O)Nc2sc3c(c2C(N)=O)CCCC3)cc1,·,·,·,·,·,1.9
CN(C(=O)c1ccccc1Cl)C1CCCCC1,?,1.0%,-2.1%,31.2%[38.3 µM],28.2µM*,15.5
Cc1ccccc1-c1cncnc1NCc1cccs1,·,·,29.6%,3.9%,·,·
CCN1CCN(c2nc(C)nc3c2sc(=S)n3C)CC1,-10.3,-5.3%,·,14.0%,10µM*,?
O=C(O)C/C=C\CC(=O)O,·,2.5%[11.4 µM],15.6%[11.4 µM],-0.7%,-14.2%,·
Cc1[nH]c2ccccc2c1N=Nc1ccccc1C(=O)O,-8.3,-15.1%,·,15.5%,14.1µM*,·
Cn1cccc1C(=O)N1CCC[C@@]2(CCN(C(=O)Nc3cccc(F)c3)C2)C1,·,-3.1%,-2.2%,16.7%,-2.1%,·
CCCS(=O)(=O)N1CCCC(C(=O)NC2CCCC(C)C2C)C1 (centres undefined),-82.0*,5.2%,5.9%,0.1%[38.3 µM],-5.9%,-10.9
Cc1ccc(C(=O)Nc2cccc(C(=O)NCc3ccccc3)c2)cc1,29.2,-1.2%,·,0.5%,-16.6%,·
Cc1ccc(CNc2oc(C)nc2C#N)cc1,-84.8*,-5.3%,-0.4%,·,·,2.6
C[C@H](N)CCCP(=O)(O)O,·,·,·,-7.0%,·,·
